Screens from PubChem BioAssay.
FECH block: inhibitors of human ferrochelatase. calls only at 10 µM (by protocol). AID 1671448. P22830. purified FECH, Ni-mesoporphyrin absorbance 550 nm. 20,000 compounds, 3.3% hits;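 active = enzyme reaction rate more than 3 SD below the solvent-only control wells on the same plate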;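 note: lower slope than DMSO wells means FECH inhibition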
Target sequence (P22830 whole entry, looked up): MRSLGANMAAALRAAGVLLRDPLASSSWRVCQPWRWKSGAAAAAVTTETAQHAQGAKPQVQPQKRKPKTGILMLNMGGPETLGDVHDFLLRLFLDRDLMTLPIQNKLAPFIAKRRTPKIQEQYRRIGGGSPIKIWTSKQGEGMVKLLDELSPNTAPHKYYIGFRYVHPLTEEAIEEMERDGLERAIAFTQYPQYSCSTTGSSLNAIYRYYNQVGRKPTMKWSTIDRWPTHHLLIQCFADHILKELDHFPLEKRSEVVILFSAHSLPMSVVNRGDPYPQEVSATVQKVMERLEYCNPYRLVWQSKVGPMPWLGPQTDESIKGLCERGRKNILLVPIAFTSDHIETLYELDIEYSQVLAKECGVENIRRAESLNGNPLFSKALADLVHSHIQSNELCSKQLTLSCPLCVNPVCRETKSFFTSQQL
An asterisk follows results filed as active; i = inactive; + = active, no number. The entries come from a sample that favours hits as a whole.

SMILES	FECH block
CCc1ccc(NC(=O)Nc2ccc(Sc3cc(CC)nc4nc(C)nn34)cc2)cc1	i
Cc1nc(C(N)=O)c2c(n1)n(-c1ccc(C)c(C)c1)c(=O)n2C	i
COc1ccc(Nc2ncnc3sc(C)c(S(=O)(=O)N4CCCCC4)c23)cc1Cl	i
NC(=O)[C@@H]1CCCN1C(=O)c1cc2n(n1)CCCN(Cc1ccccc1)C2	i
COc1cccc(Cn2c(CNS(=O)(=O)c3ccc(C)cc3)nc3cccnc32)c1	i
Cc1ccccc1Nc1nc(NC2CCCC2)nc2c1cnn2-c1ccccc1	i
Cc1cccc(-c2c(-c3ccccc3)ncn2CCN2CCOC2=O)c1C	i
CCN1C(SCC(=O)Nc2cccc(C(F)(F)F)c2)=NS(=O)(=O)c2ccccc21	+
Cc1ccc2nc(CCNC(=O)c3cc(=O)[nH]c4ccccc34)[nH]c2c1	i
CN1CC(=O)N(CC(=O)Nc2ccc(-c3ccno3)cc2)c2ccccc2C1=O	+
Cc1cc(Nc2ccc(OC(=O)c3ccco3)cc2)n2nc(-c3cccnc3)nc2n1	+
Cc1ccc(NS(=O)(=O)c2ccc(N)c(S(N)(=O)=O)c2)cc1Cl	i
CCOc1ccc(S(=O)(=O)N2CCC(n3c(C)nc4cccnc43)CC2)cc1	i
O=C(c1ccc2c(c1)OCO2)N1CCC(O)(C2CCN3Cc4ccccc4N=C23)CC1 (stereo not drawn)	i
COc1ccccc1CNC(=O)c1nc[nH]c1C(=O)NCc1ccccc1OC	+
COc1ccc(Cl)c(CN2CCN(c3ncc(F)cn3)CC2)c1F	i
CCS(=O)(=O)Nc1cnc(N2CC=C(c3ccccc3C)CC2)c(C(=O)O)c1	i
O=C(c1c[nH]c(=O)cn1)N1CCCCC1CCn1ccnc1 (stereo not drawn)	i
O=C(NCc1ccccc1)c1nc[nH]c1C(=O)NCc1cccnc1	i
O=C(CN1CCN(Cc2ccccc2Cl)S1(=O)=O)NCc1ccccc1Cl	i
CC(C)CC(=O)Nc1nc2n(n1)C(c1c(F)cccc1Cl)C=C(c1ccccc1)N2 (stereo not drawn)	+
CCc1cccc(C)c1NS(=O)(=O)c1cc(C(=O)N2CCCC2)cs1	i
CC(=O)N1c2ccc(S(=O)(=O)N3CCOCC3)cc2CC1C(=O)N1CCOCC1 (stereo not drawn)	i
O=C(CN1CCN(Cc2ccc(F)cc2)S1(=O)=O)NCc1ccccc1	i
C/C=C/CC(=O)Nc1ccc(OC)c(NC(=O)c2ccccc2)c1	i
SMILES	FECH block
CCc1nc(C)c(C(=O)NCc2cn3nc(C)sc3n2)o1	i
Cc1nc2c(c(NCCc3csc(-c4cccnc4)n3)n1)CCNC2	i
c1n[nH]nc1SCCNC1CCCNC1 (stereo not drawn)	i
O=C(CCc1ccccc1)Nc1nc2n(n1)C(c1c(F)cccc1Cl)C=C(c1ccccc1)N2 (stereo not drawn)	+
CCn1ncnc1CN1CCCC(CNC(=O)C=C(C)C)C1 (stereo not drawn)	i
COc1ccc(-c2ncc3c(=O)n(Cc4ccc(Br)cc4F)c(=O)n(C)c3n2)cc1	i
Cc1ccc(-n2ncc3c(-n4nc(C)cc4NC(=O)C(C)(C)C)ncnc32)c(C)c1	i
COc1ccccc1-c1c(Nc2ccccc2C)oc2c1c(=O)n(C)c(=O)n2C	i
CCc1c(C)nc2ncnn2c1Sc1ccccc1NC(=O)Cc1ccc(OC)cc1	+
CC(C)Cn1c(CNS(=O)(=O)c2ccc(Cl)cc2)nc2cccnc21	i
O=C(c1cc(CN2CCOCC2)on1)N1CCCCC1CCc1cccs1 (stereo not drawn)	i
Cc1cccc(NC(=O)c2ccc(CNc3nc4nc(C)cc(=O)n4[nH]3)cc2)c1	i
CCOC(=O)c1ccc(NC(=O)CN2CCCN(Cc3ccc(C)cc3)S2(=O)=O)cc1	i
CCCN(CCC)c1ncc(NS(=O)(=O)c2ccc(C)cc2C)cc1C(=O)O	i
Cc1ccc(C(=O)N(Cc2nc3nc(C)cc(C)n3n2)c2cccc(C)c2)cc1	+
Cc1cc(C)n(CCC(=O)N(C)Cc2noc(CC(C)C)n2)c(=O)n1	i
CC(C)c1cccc(-c2cc(NCc3cccnc3)nc3[nH]ccc23)n1	i
COc1ccc(S(=O)(=O)Nc2cnc(N(CC(C)C)CC(C)C)c(C(=O)O)c2)cc1	+
COc1cccc(Nc2nc(NCC3CCCO3)nc3c2cnn3-c2ccccc2)c1 (stereo not drawn)	i
CCOc1ccc(N(Cc2nc3nc(C)cc(C)n3n2)C(=O)c2ccccc2C)cc1	i
CCc1ncn(Cc2nc(-c3cc(OC)ccc3F)oc2C)n1	i
CSc1nc(NCc2ccc3c(c2)OCO3)c(C#N)c(-c2ccc(C)cc2)n1	i
COc1ccc(Nc2nc(N3CCN(C)CC3)nc3c2cnn3-c2ccccc2)cc1	i
CS(=O)(=O)NCc1nc2cccnc2n1Cc1ccc(Cl)cc1	i
O=C(CN1CCN(Cc2ccc(F)cc2Cl)S1(=O)=O)Nc1ccccc1F	i
SMILES	FECH block
CC1CCN(S(=O)(=O)c2cc(-c3ccc(=O)[nH]n3)ccc2Cl)CC1	i
Cc1ccc(NC(=O)CN2CCCN(Cc3cccc(C)c3)S2(=O)=O)cc1	+
CC(NC(=O)CSCc1ccccc1Cl)c1nccs1 (stereo not drawn)	i
Cc1ccc(OCCN(C)C(=O)CC2C(=O)NCCN2C2CCCC2)cc1 (stereo not drawn)	i
CCN1C(SCC(=O)N2CCN(c3ccccc3F)CC2)=NS(=O)(=O)c2ccccc21	i
CN1CCCC1CCNC(=O)CCC(=O)NC1CCCC1 (stereo not drawn)	i
CC(C)(C)c1ccc(-c2nc3nc(CN4CCCCC4)cc(=O)n3[nH]2)cc1	i
c1ccc(-c2ncn(CC3CNCCO3)c2-c2cccn2-c2cccnc2)cc1 (stereo not drawn)	i
CC(C)Cc1ccc(S(=O)(=O)NCc2nc3cccnc3n2Cc2ccccc2)cc1	i
CCCc1cnc(C)nc1N1CCC(Cc2cccc(C(N)=O)c2)C1 (stereo not drawn)	i
Cc1ccc(NC(=O)CN2CCN(Cc3ccc(F)cc3Cl)S2(=O)=O)cc1C	i
O=C1CN(Cc2ccc(F)cc2Cl)S(=O)(=O)c2ccccc2N1Cc1ccccc1F	i
CCc1ccccc1NCc1cc(=O)n2[nH]c(-c3ccccc3C)nc2n1	i
Cc1ccn2c(=O)cc(COc3cccc(NC(=O)c4cccs4)c3)nc2c1	i
COc1ccc(C(=O)N2CCc3c(c(C(=O)NCc4ccccc4)nn3C)C2)cc1	i
CCN(CCNC(=O)C1CCN(c2ccc(-c3ccccc3)nn2)CC1)Cc1ccccc1	+
Cc1c(Cl)cccc1NCc1nc2nc3c(c(=O)n2[nH]1)CCC3	+
Cc1ccc(S(=O)(=O)N(Cc2ccccc2C)c2nc3nc(C)cc(C)n3n2)cc1	+
Cc1cccc(-c2cc(N3CCN(S(=O)(=O)c4ccc(CC(C)C)cc4)CC3)ncn2)c1	+
CCOc1ccc(S(=O)(=O)NCc2nc3cccnc3n2Cc2ccccc2OC)cc1	i
Cc1ccc(N2CC(NC(=O)c3ccco3)CC2=O)cc1 (stereo not drawn)	i
Cc1ccc(C2=CC(c3ccc(C)cc3)n3nc(NS(=O)(=O)c4ccc(C)cc4)nc3N2)cc1 (stereo not drawn)	+
Cc1ccccc1-c1ncc(CN(C)Cc2n[nH]c3c2CCC3)s1	i
O=C(NC1CCCCC1)c1nc[nH]c1C(=O)NC1CCCC1	i
